Results from PubChem BioAssay AID720553 (National Center for Advancing Translational Sciences (NCATS), 2013).
Out of some 340,000 compounds screened, about 3,300 (0.97%) were called active. The full list was thinned out, with actives kept by preference. Unmarked numbers belong to inactive results.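 Rule for the calls: active = maximum activity change below -70%; inconclusive = maximum activity change from -70% to -50%; inactive = maximum activity change above -50%.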

These compounds were tested on Potassium voltage-gated channel subfamily H member 2, brain isoform KCNH2 3.1 (human) (assay: qHTS for Inhibitors of KCHN2 3.1: Mutant qHTS). Settings: U2OS KCNH2 3.1, thallium flux FluxOr; active compounds read low.
From the text: Many antipsychotic drugs that inhibit the neurotransmitter dopamine also bind to hERG1 channel which might help explain their antipsychotic activity but also produces cardiac side effects. The discovery of the novel KCNH2 3.1 isoform offers a potential new target for the development of antipsychotic drugs without cardiac side effects. This proposal will use a high throughput thallium flux assay developed for KCNH2 to screen compounds that modulate the activity of KCNH2 3.1. The wild type KCNH2 channel will also be screened in parallel to help define the selective modulators of this KCNH2 3.1 potassium channel. The resulting compounds will be validated in electrophysiology experiments. The availability of animal models will allow future testing in vivo for effects on memory and other aspects of animal physiology linked with psychosis. NIH Chemical Genomics Center [NCGC] NIH Molecular Libraries Probe Centers Network [MLPCN] MLPCN Grant: MH096539 Assay Submitter (PI): James Barrow, Johns Hopkins University, Lieber Institute for Brain Development
U2OS cells were resuspended in cell media containing 10% fetal calf serum (FCS) at a concentration of 2 million cells / mL. The solution was treated with the mutant (3.1) virus at 1.77 x 10^8 / mL and allowed to incubate at room temperature in the dark. After 4 hours of incubation, DMEM + 10% fetal bovine serum (FBS) was added to the cell solution. Three microliter was then dispensed into a 1536 tissue culture treated black assay plates which were incubated overnight at 37 C. Two microliter of loading buffer (HBSS + HEPES + Red40 dye quencher + FluxOr dye) was added and the assay plates were incubated for 45 min at room temperature in the dark. […] A stimulation buffer was added to the plate and the second kinetic read (2 min) was obtained. The rate constant was calculated from the kinetic reads and normalized to the positive and negative DMSO controls.
% is set by controls: 0 for no effect and ±100 for the full control effect.

| Structure (SMILES) | activity change |
| --- | --- |
| CCC(O)C1CCN(Cc2cn(-c3ccc(OC)cc3)nc2-c2cccc(F)c2)CC1 (centres undefined) | -90.7% (active) |
| Cc1ccc(C(=O)NC(C)c2ccccc2)cc1Br (centres undefined) | -9.99% |
| C#CCOCCOCCOCCNc1nc(N2CCN(C(=O)[C@H](CCC(=O)O)n3cc(C(N)CO)nn3)CC2)nc(N2CCN(C(=O)[C@H](Cc3ccc(O)cc3)n3cc(C(N)[C@H](C)CC)nn3)CC2)n1 (some centres undefined) | -12.3% |
| Cc1ccc(C(c2nnnn2CS(=O)(=O)c2ccc(C)cc2)N2CCC(C)CC2)cc1 (centres undefined) | -72.8% (active) |
| COc1cccc(OC)c1C(=O)Nc1c(C(=O)N2CCN(c3ccccn3)CC2)oc2ccccc12 | -4.91% |
| O=C(CSc1ncn[nH]1)Nc1nc2c(F)c(F)c(F)cc2s1 | -9.38% |
| O=C(NC1CCN(Cc2ccccc2)CC1)c1ccc(Oc2cc(Cl)cc(Cl)c2)o1 | -84.5% (active) |
| Cc1ccc(C(=O)N[C@H](C(=O)N2CCN(c3ncccn3)CC2)C(C)C)cc1 | 5.87% |
| Cc1ccc(Oc2ccc3c(c2)C(=O)N(c2cccc4cccnc24)C3=O)cc1 | -1.2% |
| COc1cccc(CNC(=O)CCC2CCCN(C(=O)c3ccoc3C)C2)c1 (centres undefined) | -8.72% |
| COc1cc2[nH]c(=O)n(Cc3ccc(C(=O)NC4CCN(Cc5ccccc5)CC4)cc3)c(=O)c2cc1OC | -8.47% |
| C[C@H]1Cn2cnc(C(=O)N[C@@H](Cc3c[nH]c4ccccc34)C(=O)OC(C)(C)C)c2C(=O)N1 | -11.5% |
| CN1OC[C@@H]2CN(S(=O)(=O)c3cccc(C(F)(F)F)c3)[C@H](c3ccc(-c4cc5ccccc5o4)cc3)C[C@@H]21 | -6.35% |
| Cn1cc(CN2CCC(C(O)CCc3ccccc3)CC2)c(-c2ccccc2F)n1 (centres undefined) | -8.61% |
| COc1ccccc1NC(=O)CCN1CCN(c2ccc(Cl)cc2)CC1 | -5.85% |
| C[C@@H]1CN([C@@H](C)CO)C(=O)c2cc(Br)cnc2O[C@H]1CN(C)Cc1ccc(-c2ccccc2)cc1 | -85.7% (active) |
| Cc1ccc(C(=O)Nc2ccccc2-c2ccccc2)cc1S(=O)(=O)Nc1ccccc1 | -81.2% (active) |
| CCCCNC(=O)CSc1nc2n[nH]c(C)c2c(=N)n1-c1cccc(Cl)c1C | -75.1% (active) |
| COc1ccc(C(=O)NCC2CCCO2)cc1S(=O)(=O)NCc1ccc(Cl)cc1 (centres undefined) | -6.01% |
| O[C@H]1CN(Cc2cccs2)[C@@H](c2ccc(Cl)cc2)C[C@@H]1n1cc(C2CC2)nn1 | 1.17% |
| CCC1NC(=O)c2cccnc2-n2c1nc1ccc(C)cc1c2=O (centres undefined) | -12% |
| Cc1noc(C)c1COc1cccc(C(=O)Nc2cccnc2)c1 | 5.81% |
| CNC(=O)C[C@H]1C(=O)N(c2ccc(OC)cc2)C[C@@H]1Cc1ccccc1 | 6.56% |
| CCCCN(C(C)=O)c1ccc2c(c1)C1CC2CCN1Cc1ccccc1 (centres undefined) | 0.966% |
